In PubChem BioAssay AID1159580 (chemical genetic matrix, 2015):
Screen size: about 5,500 compounds; about 2,000 (36%) were called active. Roughly 18% stayed inconclusive and do not appear here. Cut-off read from the data, not from the text of the source: active = normalized growth mostly below about 0.91 (no sharp cut-off); inconclusive = no clear call, values can overlap the other calls; inactive = mostly above about 0.92. Some of the results follow.

Assay: chemical genetic growth profiling, strain panel (AID 1159580);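 note: tested at 20 µM; growth read once vehicle control cultures reached saturation at 30 °C; 1 = growth at the plate median or of vehicle wells; lower values mean less growth of the strain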
Details: growth OD

Measured: normalized growth

O=c1c(-c2ccc3c(c2)OCO3)coc2cc(O)ccc12
inactive: S. cerevisiae deletion strains, locus YJR043C, strain POL32, active compounds read low 1 | S. cerevisiae deletion strains, locus YJR075W, strain HOC1, active compounds read low 1.02 | S. cerevisiae deletion strains, locus YKL009W, strain mrt4, active compounds read low 0.963 | S. cerevisiae deletion strains, locus YKL068W, active compounds read low 0.994 | S. cerevisiae deletion strains, locus YKL085W, strain MDH1 (second series), active compounds read low 0.995 | S. cerevisiae deletion strains, locus YKL085W, strain MDH1, active compounds read low 0.995 | S. cerevisiae deletion strains, locus YKL160W, strain elf1, active compounds read low 0.983 | S. cerevisiae deletion strains, locus YKL190W, strain CNB1, active compounds read low 1 | S. cerevisiae deletion strains, locus YKR001C, strain vps1, active compounds read low 0.969 | S. cerevisiae deletion strains, locus YKR026C, strain gcn3, active compounds read low 0.98 | S. cerevisiae deletion strains, locus YKR091W, strain srl3, active compounds read low 0.998 | S. cerevisiae deletion strains, locus YLL001W, strain dnm1, active compounds read low 0.977 | S. cerevisiae deletion strains, locus YLL026W, active compounds read low 0.989 | S. cerevisiae deletion strains, locus YLL041C, strain sdh2, active compounds read low 0.995 | S. cerevisiae deletion strains, locus YLR027C, strain aat2, active compounds read low 0.987 | S. cerevisiae deletion strains, locus YLR039C, strain RIC1, active compounds read low 0.969 | S. cerevisiae deletion strains, locus YLR058C, strain SHM2, active compounds read low 0.994 | S. cerevisiae deletion strains, locus YLR102C, strain apc9, active compounds read low 0.987 | S. cerevisiae deletion strains, locus YLR221C, strain rsa3, active compounds read low 0.994 | S. cerevisiae deletion strains, locus YLR258W, strain gsy2, active compounds read low 0.981 | S. cerevisiae deletion strains, locus YLR262C, strain YPT6 (second series), active compounds read low 0.957 | S. cerevisiae deletion strains, locus YLR262C, strain YPT6, active compounds read low 0.994 | S. cerevisiae deletion strains, locus YLR268W, strain sec22, active compounds read low 0.981 | S. cerevisiae deletion strains, locus YLR320W, strain mms22, active compounds read low 0.957 | S. cerevisiae deletion strains, locus YLR330W, strain CHS5, active compounds read low 1 | S. cerevisiae deletion strains, locus YLR342W, strain FKS1 (second series), active compounds read low 0.981 | S. cerevisiae deletion strains, locus YLR342W, strain FKS1, active compounds read low 0.98 | S. cerevisiae deletion strains, locus YLR357W, strain rsc2, active compounds read low 0.965 | S. cerevisiae deletion strains, locus YLR370C, strain arc18, active compounds read low 1 | S. cerevisiae deletion strains, locus YLR371W, strain rom2, active compounds read low 0.981 | S. cerevisiae deletion strains, locus YLR384C, strain iki3, active compounds read low 0.971 | S. cerevisiae deletion strains, locus YLR418C, strain cdc73, active compounds read low 0.984 | S. cerevisiae deletion strains, locus YML016C, strain PPZ1, active compounds read low 0.985 | S. cerevisiae deletion strains, locus YML032C, strain rad52, active compounds read low 0.969 | S. cerevisiae deletion strains, locus YML120C, strain ndi1, active compounds read low 0.995 | S. cerevisiae deletion strains, locus YML124C, strain tub3, active compounds read low 0.976 | S. cerevisiae deletion strains, locus YMR058W, strain fet3, active compounds read low 1 | S. cerevisiae deletion strains, locus YMR078C, strain ctf18, active compounds read low 0.967 | S. cerevisiae deletion strains, locus YMR125W, strain sto1, active compounds read low 0.986 | S. cerevisiae deletion strains, locus YMR129W, active compounds read low 0.997 | S. cerevisiae deletion strains, locus YMR205C, strain PFK2, active compounds read low 0.978 | S. cerevisiae deletion strains, locus YMR223W, strain ubp8, active compounds read low 0.976 | S. cerevisiae deletion strains, locus YMR231W, strain pep5, active compounds read low 1 | S. cerevisiae deletion strains, locus YMR263W, strain SAP30, active compounds read low 1.01 | S. cerevisiae deletion strains, locus YMR307W, strain GAS1, active compounds read low 0.974 | S. cerevisiae deletion strains, locus YNL067W, strain RPL9B, active compounds read low 1.03 | S. cerevisiae deletion strains, locus YNL071W, strain lat1, active compounds read low 0.996 | S. cerevisiae deletion strains, locus YNL128W, strain TEP1, active compounds read low 1.02 | S. cerevisiae deletion strains, locus YNL153C, strain GIM3, active compounds read low 1.01 | S. cerevisiae deletion strains, locus YNL209W, strain ssb2, active compounds read low 0.987 | S. cerevisiae deletion strains, locus YNL233W, strain BNI4, active compounds read low 0.997 | S. cerevisiae deletion strains, locus YNL248C, strain rpa49, active compounds read low 0.987 | S. cerevisiae deletion strains, locus YNL250W, strain rad50, active compounds read low 0.989 | S. cerevisiae deletion strains, locus YNL271C, strain bni1, active compounds read low 0.992 | S. cerevisiae deletion strains, locus YNL298W, strain CLA4, active compounds read low 0.981 | S. cerevisiae deletion strains, locus YNL307C, strain MCK1, active compounds read low 0.948 | S. cerevisiae deletion strains, locus YNL322C, strain KRE1 (second series), active compounds read low 0.992 | S. cerevisiae deletion strains, locus YNL322C, strain KRE1, active compounds read low 0.999 | S. cerevisiae deletion strains, locus YNR049C, strain mso1, active compounds read low 0.996 | S. cerevisiae deletion strains, locus YNR052C, strain pop2, active compounds read low 0.975 | S. cerevisiae deletion strains, locus YOL006C, strain TOP1, active compounds read low 1.01 | S. cerevisiae deletion strains, locus YOL012C, strain htz1 1.06 | S. cerevisiae deletion strains, locus YOL147C, strain pex11, active compounds read low 0.976 | S. cerevisiae deletion strains, locus YOR001W, strain rrp6, active compounds read low 0.991 | S. cerevisiae deletion strains, locus YOR061W, strain CKA2, active compounds read low 0.981 | S. cerevisiae deletion strains, locus YOR069W, strain VPS5, active compounds read low 0.991 | S. cerevisiae deletion strains, locus YOR070C, strain gyp1, active compounds read low 0.99 | S. cerevisiae deletion strains, locus YOR080W, strain dia2, active compounds read low 0.981 | S. cerevisiae deletion strains, locus YOR083W, strain WHI5, active compounds read low 1 | S. cerevisiae deletion strains, locus YOR106W, strain vam3, active compounds read low 0.986 | S. cerevisiae deletion strains, locus YOR136W, strain idh2, active compounds read low 0.985 | S. cerevisiae deletion strains, locus YOR144C, strain elg1, active compounds read low 0.98 | S. cerevisiae deletion strains, locus YOR184W, strain ser1, active compounds read low 0.994 | S. cerevisiae deletion strains, locus YOR265W, strain rbl2, active compounds read low 0.991 | S. cerevisiae deletion strains, locus YOR270C, strain vph1, active compounds read low 1.02 | S. cerevisiae deletion strains, locus YOR290C, strain snf2, active compounds read low 0.958 | S. cerevisiae deletion strains, locus YOR316C, strain cot1, active compounds read low 0.976 | S. cerevisiae deletion strains, locus YPL051W, strain arl3, active compounds read low 0.99 | S. cerevisiae deletion strains, locus YPL055C, strain LGE1, active compounds read low 1.03 | S. cerevisiae deletion strains, locus YPL078C, strain atp4, active compounds read low 0.995 | S. cerevisiae deletion strains, locus YPL106C, strain sse1, active compounds read low 0.97 | S. cerevisiae deletion strains, locus YPL240C, strain hsp82, active compounds read low 0.988 | S. cerevisiae deletion strains, locus YPL241C, strain CIN2, active compounds read low 0.999 | S. cerevisiae deletion strains, locus YPR119W, strain clb2, active compounds read low 0.985 | S. cerevisiae deletion strains, locus YPR141C, strain kar3, active compounds read low 0.986 | S. cerevisiae deletion strains, locus YPR163C, strain tif3, active compounds read low 0.978 | S. cerevisiae deletion strains, locus YPR167C, strain met16, active compounds read low 0.982 | S. cerevisiae deletion strains, strain wtn01, active compounds read low 0.983 | S. cerevisiae strains, strain wild type, active compounds read low 0.995
